Screens (PubChem BioAssay)
A selection: hits, their analogues and other compounds. The true share with any hit is near 2.9%.
LYPLA1 counter: LYPLA1 inhibitors, primary screen, counter-screen for PME1 inhibitor project, biochemical, fluorescence polarization, FP-Rh probe ABPP | recombinant LYPLA1 | inhibition, % at 5.9 µM | 320,000 compounds, 0.16% hits | AID 2174, 2009;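 active = inhibition above the mean of all tested compounds plus 3 SD, set per campaign, cut at about 14% in these data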;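 also: inhibitors block serine hydrolase probe labeling of LYPLA1 so polarization falls; 0% = enzyme with DMSO and 100% = wells lacking LYPLA1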
PAFAH1B2 FP inh: PAFAH1B2 enzyme inhibitors, primary screen, biochemical, fluorescence polarization, human. inhibition, % at 3.39 µM. Platelet-activating factor acetylhydrolase IB subunit alpha2 (Homo sapiens), P68402. 340,000 compounds, 1.2% hits. recombinant PAFAH1B2, FP-rhodamine activity probe;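 active = inhibition above the mean of all tested compounds plus 3 SD, cut at about 24% in these data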;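 also: 0% = enzyme with DMSO and 100% = wells lacking PAFAH1B2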
Target sequence (P68402 whole entry, looked up): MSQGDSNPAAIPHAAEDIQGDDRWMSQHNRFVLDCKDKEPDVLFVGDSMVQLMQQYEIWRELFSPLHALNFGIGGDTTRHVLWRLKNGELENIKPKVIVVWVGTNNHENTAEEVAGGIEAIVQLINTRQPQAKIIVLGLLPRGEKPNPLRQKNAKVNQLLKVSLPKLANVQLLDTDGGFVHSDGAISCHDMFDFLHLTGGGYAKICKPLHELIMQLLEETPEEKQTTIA
PAFAH1B3 FP inh: PAFAH1B3 enzyme inhibitors, primary screen, biochemical, fluorescence polarization, human; Platelet-activating factor acetylhydrolase IB subunit alpha1 (Homo sapiens), Q15102; recombinant PAFAH1B3, FP-rhodamine probe; 340,000 compounds, 0.28% hits; inhibition, % at 3.39 µM;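 active = inhibition above the screen-wide average of all tested compounds plus 3 SD, cut at about 25% in these data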;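 also: 0% = enzyme with DMSO only and 100% = wells lacking PAFAH1B3 protein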
Target sequence (Q15102 whole entry, looked up): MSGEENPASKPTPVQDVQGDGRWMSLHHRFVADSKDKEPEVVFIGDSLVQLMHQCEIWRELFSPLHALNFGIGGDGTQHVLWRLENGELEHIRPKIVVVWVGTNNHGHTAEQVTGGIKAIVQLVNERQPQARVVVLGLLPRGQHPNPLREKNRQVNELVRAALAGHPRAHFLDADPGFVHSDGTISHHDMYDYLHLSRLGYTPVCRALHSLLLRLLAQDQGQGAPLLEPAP
LYPLA2 inh: LYPLA2 inhibitors, primary screen, counter-screen for PME1 inhibitor project, biochemical, fluorescence polarization, FP-Rh probe ABPP. recombinant LYPLA2. inhibition, % at 5.9 µM. 320,000 compounds, 0.38% hits. Acyl-protein thioesterase 2 (Homo sapiens), O95372;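 active = inhibition above the screen-wide mean plus 3 SD, limit set per campaign, cut at about 26% in these data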;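 also: 0% = LYPLA2 with DMSO and 100% = wells lacking LYPLA2 enzyme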
pPAFAH FP inh: pPAFAH enzyme inhibitors, primary screen, biochemical, fluorescence polarization, human | Platelet-activating factor acetylhydrolase (Homo sapiens), Q13093 | recombinant pPAFAH, FP-rhodamine probe fluorescence polarization | 330,000 compounds, 1.5% hits | inhibition, % at 3.39 µM | AID 463082, 2010;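 active = inhibition above the mean inhibition across the screen plus 3 SD, cut at about 25% in these data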;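 also: inhibitors block binding of the rhodamine activity-based probe so polarization drops; 0% = enzyme with DMSO and 100% = wells lacking pPAFAH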
PAFAH2 FP inh: PAFAH2 enzyme inhibitors, primary screen, biochemical, fluorescence polarization, human; AID 492956, 2010; 340,000 compounds, 0.99% hits; recombinant PAFAH2, FP-rhodamine activity probe; inhibition, % at 3.39 µM; Platelet-activating factor acetylhydrolase 2, cytoplasmic (Homo sapiens), Q99487;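 active = inhibition above the mean over all tested compounds plus 3 SD, cut at about 30% in these data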;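 also: inhibitors block probe labeling of enzyme so polarization drops; 0% = enzyme with DMSO and 100% = wells lacking PAFAH2 protein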
An asterisk follows results filed as active; x = no result given.

SMILES	LYPLA1 counter	PAFAH1B2 FP inh	PAFAH1B3 FP inh	LYPLA2 inh	pPAFAH FP inh	PAFAH2 FP inh
CCC(Oc1ccc2ccccc2c1)C(=O)O (stereo unspecified)	-2	-2	-6	-2	-4	0
COc1cc(OC)c(NC(=O)CCNS(=O)(=O)c2ccc3c(c2)oc(=O)n3C)cc1Cl	-4	-3	2	-5	25*	6
COc1ccc2sc(-c3ccc(N(C)C)cc3)c(C#CCCO)c2c1	-2	5	13	9	26*	5
NNC(=S)NC1CCCCCCCCCCC1	-1	55*	-3	-6	8	6
O=C(O)COCC(=O)N1CCCN(c2ccc(C(F)(F)F)cn2)CC1	x	7	5	x	x	8
O=C(CSc1ccc(-c2ccco2)nn1)c1ccccc1	3	-2	4	4	34*	0
O=C(NNS(=O)(=O)c1ccc(Cl)cc1)c1ccc(S(=O)(=O)N2CCCCC2)cc1	4	11	0	-6	0	-7
Oc1nc(Nc2ccc(Cl)cc2Cl)sc1/C=C1\C=Nc2ccccc21	0	6	7	-2	10	9
O=C1CCC/C(=N/Nc2ccc(Cl)cc2)C1	2	3	4	8	27*	-2
COc1ccc2c(CC(=O)NCc3ccc4c(c3)OCO4)coc2c1	1	3	-13	-2	32*	-1
COc1ccc(CCN/C=C2/CC(=O)NC2=O)cc1OC	0	1	3	3	3	-1
CNC(=O)CSc1nc2[nH]ncc2c(=O)[nH]1	-3	2	-1	-8	-7	0
Cc1ccc(C(=O)NCCCN2CCOCC2)cc1S(=O)(=O)N1CCOCC1	4	2	5	10	3	-1
CCN(Cc1ccccc1)C(=O)COC(=O)c1cc(S(=O)(=O)Nc2ccccc2OC)ccc1O	x	32*	7	x	6	21
COc1cccc(NC(=O)COC(=O)CCC2CCCC2)c1	1	5	0	2	28*	19
Cc1nccc(-c2cccc(N/N=C(\C#N)C(=O)c3ccccc3)c2)n1	0	-1	5	-1	22	3
O=C(CNC(=S)N(CCCN1CCOCC1)Cc1cccs1)NCCCN1CCOCC1	4	6	4	-1	2	4
COc1cc(NC(=O)c2nccn2C)cc(C(=O)Nc2cccc(C(F)(F)F)c2)c1	-6	1	1	-8	-4	-4
CC(C)CN(C(=O)COC(=O)C12CC3CC(CC(Cl)(C3)C1)C2)c1c(N)n(Cc2ccccc2)c(=O)[nH]c1=O	0	12	4	6	6	-4
CN(c1ccc(Cl)cc1)c1cc(=O)n(C)c2ccccc12	-2	29*	1	5	2	-4
N#Cc1c(Nc2ccccc2)c(C=NCCN2CCOCC2)c[nH]c1=O	-3	3	3	-3	29*	0
CCn1c(CC(=O)Nc2ccccc2)nnc1SCC(=O)NC1=NCCS1	-1	-3	6	2	0	-11
Cc1nn(-c2ncc(C(F)(F)F)cc2Cl)c(=O)n1-c1c(F)cccc1F	0	-2	8	-6	30*	7
NC(=O)CSc1ccc(Br)cc1	3	50*	3	3	1	-6
CC(C)C(NS(=O)(=O)c1cccc(C(F)(F)F)c1)C(=O)N1CCc2ccccc2C1 (stereo unspecified)	-3	26*	4	-4	-3	7
SMILES	LYPLA1 counter	PAFAH1B2 FP inh	PAFAH1B3 FP inh	LYPLA2 inh	pPAFAH FP inh	PAFAH2 FP inh
CCc1cc2ccccc2nc1SCC(=O)Nc1cc(OC)c(OC)cc1C(=O)O	0	14	9	6	33*	16
COC(=O)CNC(=O)Cc1c(C)n(C(=O)c2ccc(Cl)cc2)c2ccc(OC)cc12	0	0	-4	-4	15	-3
O=C(C1=C[C@@H](c2csc3ccccc23)C[C@@H](OCc2ccc(CO)cc2)O1)N1CCOCC1	-3	5	1	4	8	11
COCc1ccc(-c2c(-c3ccsc3)sc3ccccc23)cc1	-2	-1	12	-2	25*	3
O=C(CN1CCN(C(=O)c2ccco2)CC1)Nc1ccccc1-c1ccccc1	2	14	3	2	2	2
Oc1ccc(/C=C/c2ccnc3ccccc23)cc1	-5	4	14	-6	8	5
Cc1ccc(NS(=O)(=O)c2cccc(C(=O)NCCCN3CCOCC3)c2)cc1	-2	1	-1	-3	34*	10
COc1cc(Br)cc(/C=N/NC(=O)Cc2ccccc2)c1O	3	6	9	5	8	13
O=C(NCc1n[nH]c(=S)n1-c1ccc(Br)cc1)c1ccc(S(=O)(=O)N2CCCCC2)cc1	-4	30*	-9	-1	4	3
O=S(=O)(c1ccc(Cl)cc1)c1cc(O)ccc1O	-1	26*	6	6	6	3
O=C(NCCc1ccccc1)C1CCCN1C(=O)Nc1cccc(Cl)c1 (stereo unspecified)	-2	27*	-1	-1	6	8
CCCCc1cc(=O)oc2cc(C)cc(OCC(=O)NC(Cc3ccc(Cl)cc3)C(=O)O)c12 (stereo unspecified)	1	30*	4	-2	6	-1
CSc1ccc(CNCCCSc2ncccn2)cc1	-1	4	4	2	1	6
Cc1ccc(SCCNC(=O)c2ccccc2)cc1	-1	27*	9	9	2	8
Cc1nnc(SCC(=O)Nc2cc(C(N)=O)cc(C(N)=O)c2)n1-c1ccccc1	1	28*	-2	2	3	2
CCC/C(C)=N/NC(=O)c1ccccc1O	-2	3	-2	-4	-5	1
CCCCOc1ccc(C(=O)NCCc2cccs2)cc1	4	3	-2	16	7	1
CCN(CC(=O)NC1CCS(=O)(=O)C1)c1ccc(S(C)(=O)=O)cc1[N+](=O)[O-] (stereo unspecified)	0	-3	4	2	3	4
